# A selection: hits, their analogues and other compounds. The true share with any hit is near 15%.
# ELG1 repair inh: inhibitors of ELG1-dependent DNA repair in HEK293T cells; 2.3% of 330,000 active; HEK293T ELG1-luciferase reporter, luminescence, 16 h; DNA damage induced by 5-fluorouridine; Potency, µM (titrated, usually from 46.1 µM), without a hit: at the top dose activity change, negative = inhibition, hits mostly inhibitors; also: nearly all actives have a fitted effect of over 55% in size
#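 Reporter activity after DNA damage by 5-fluorouridine is monitored. Compound-treated cells incubate 16 hr at 37 °C, then ONE-Glo is added for 30 min before luminescence reading.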
# ALOX12 inh: blocks human arachidonate 12S-lipoxygenase; 1.1% of 580,000 active; Potency, µM (titrated, usually from 108 µM), without a hit: at the highest dose activity change, negative = inhibition, hits mostly inhibitors; purified 12hLO, xylenol orange hydroperoxide absorbance; AID 1671190
# Target sequence (P18054 whole entry, looked up): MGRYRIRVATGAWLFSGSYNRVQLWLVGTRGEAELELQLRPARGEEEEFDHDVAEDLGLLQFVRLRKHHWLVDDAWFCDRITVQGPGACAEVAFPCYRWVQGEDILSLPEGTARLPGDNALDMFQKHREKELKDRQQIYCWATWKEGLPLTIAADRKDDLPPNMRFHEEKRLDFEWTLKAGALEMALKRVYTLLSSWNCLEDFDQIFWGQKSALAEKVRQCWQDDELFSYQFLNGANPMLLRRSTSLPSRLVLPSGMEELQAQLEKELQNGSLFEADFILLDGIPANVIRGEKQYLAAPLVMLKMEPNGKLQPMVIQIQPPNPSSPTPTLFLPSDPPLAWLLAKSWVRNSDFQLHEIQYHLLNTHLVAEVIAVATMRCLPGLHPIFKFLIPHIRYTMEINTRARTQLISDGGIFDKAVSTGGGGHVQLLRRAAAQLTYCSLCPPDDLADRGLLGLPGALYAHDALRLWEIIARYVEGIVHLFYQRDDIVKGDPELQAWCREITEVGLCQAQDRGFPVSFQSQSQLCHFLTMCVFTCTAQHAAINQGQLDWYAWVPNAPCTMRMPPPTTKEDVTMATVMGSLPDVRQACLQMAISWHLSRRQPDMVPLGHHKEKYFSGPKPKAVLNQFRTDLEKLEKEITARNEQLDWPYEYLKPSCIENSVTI
#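 Purified human 12hLO (150 nM final) in 25 mM Hepes, 0.01% Triton X-100, pH 7.0 was preincubated 15 min at room temperature with compound. Then 40 uM arachidonic acid was added, 30 min. Hydroperoxide was read by Fe-XO absorbance ratio 573/405 nm.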
# DT40 TDP1 no CPT: qHTS for Inhibitors of human tyrosyl-DNA phosphodiesterase 1 (TDP1): qHTS in cells in absence of CPT. DT40 Tdp1-/- hTDP1 cells, no CPT, ATP luminescence, 48 h. Potency, µM (highest dose often 46.2 µM), for the others: at the top dose activity change, negative = growth inhibition, hits mostly inhibitors. 15% of 420,000 active. AID 686978, 2013; also: nearly all actives have a fitted effect of over 55% in size
#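 Readout: luminescence from CellTiter-Glo after 30 min in the dark at RT. Cells: DT40 Tdp1-/- with stable hTDP1, 400/well. Exposure: compounds alone, ≥48 hr, 37 °C.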
# DT40 TDP1 CPT: growth inhibition of DT40 Tdp1-/-;hTDP1 cells with camptothecin (screen for TDP1 inhibitors) | Potency, µM (series often up to 46.2 µM), inactives show at the top dose activity change, negative = growth inhibition, hits mostly inhibitors | AID 686979 | 12% of 420,000 active | chicken DT40 Tdp1-/-;hTDP1 cells + 20 nM CPT, ATP luminescence, 48 h; also: nearly all actives have a fitted effect of over 55% in size
#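 Cell growth measured by CellTiter-Glo luminescence after a minimum 48 h, 37 C compound exposure with 20 nM CPT in Tdp1-knockout DT40 cells stably expressing hTDP1, seeded 400/well; qHTS titration format.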
# RORgamma inh: blocks mouse ROR gamma transcriptional activity. P51450. Drosophila S2 Gal4-RORgamma UAS-luciferase reporter, 20 h. Potency, µM (highest dose often 53.6 µM), inactives show top-dose activity change, negative = inhibition, hits mostly inhibitors. 5.4% of 310,000 active. AID 2551; also: nearly all actives have a fitted effect of over 60% in size
#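 Drosophila Schneider cells stably carrying a metallothionein-driven Gal4 DBD–ROR gamma fusion and a UAS-Photinus luciferase reporter were exposed to compound for 1 hr, then induced with copper sulfate (700 uM final) for 20 hr at ambient temperature before luminescence reading.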
# Gal4-VP16 FLuc: counter-screen for ROR gamma inhibitors: Gal4-VP16 reporter; 3.5% of 310,000 active; Potency, µM (series often up to 53.6 µM), without a hit: top-dose activity, negative = inhibition, hits mostly inhibitors; AID 2546; Drosophila S2 Gal4-VP16 UAS-luciferase, luminescence, 20 h;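 also: Gal4-VP16 expression switched on by copper sulfate through the metallothionein promoter; nearly all actives have a fitted effect of over 50% in size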
# Numbers without * were called inactive; ? = inconclusive; nt = no result shown; [ ] = another dose, or the depositor's remark. Calls follow the shape of the dose curve; as a rule, active = well fitted curve in the direction sought with a large enough effect; inconclusive = small, poorly fitted or top-dose-only effect, or another doubt; inactive = no such curve, though single readings can be large; an effect the other way counts as inactive or inconclusive. % is scaled to controls: 0 for no effect and ±100 for the full control effect; potency is read from the fitted curve at half-maximal effect.
SMILES,ELG1 repair inh,ALOX12 inh,DT40 TDP1 no CPT,DT40 TDP1 CPT,RORgamma inh,Gal4-VP16 FLuc
Cc1ccc(C(=O)NNC(=O)c2ccco2)cc1,?,1%,4%,-4%,0%,-9%
NC(=Nc1nc(-c2ccccn2)cc2ccccc12)c1ccccn1,nt,?,0.018µM*,0.015µM*,nt,nt
O=C(Nc1ccc(-c2noc(CCc3ccccc3)n2)cc1)c1cccnc1,23µM*,3%,12µM*,18µM*,5%,5%
CC1CCC(NC(=O)c2ccc(CS(=O)(=O)c3ccc(Cl)cc3)o2)CC1 (centres undefined),nt,-19%,18µM*,18µM*,nt,nt
COC(=O)Oc1ccc(/C=C/C(=O)OC(C)C)cc1OC(=O)OC,?,-1%,9.2µM*,?,-14%,6%
CCOC(=O)c1ccc(NC(=O)c2nc[nH]c2C(=O)N[C@@H](CC(C)C)C(=O)OCc2ccccc2)cc1,11%,19%,?,?,1.1µM*,?
COC(=O)c1ccc(COc2ccc(/C=C(\C#N)c3nc4ccccc4[nH]3)cc2OC)o1,-3%,0%,5.8µM*,7.3µM*,25%,-7%
Cc1cccc(OC(C)C(=O)NN)c1 (centres undefined),nt,8%,nt,nt,nt,nt
COc1ccccc1CNC(=O)C1(C)CCN1C(=O)Cc1ccc(-c2ccccc2)cc1 (centres undefined),nt,-12%,15µM*,16µM*,nt,nt
CCOC(=O)c1c(C)[nH]c(C)c1C(=O)COC(=O)c1ccc(OC)cc1,?,2%,-16%,-15%,5%,-12%
CCCCOCCCN1CC(=O)N2[C@@H](Cc3c([nH]c4ccccc34)C2(C)C)C1=O,13µM*,0%,18µM*,?,?,-16%
Oc1ccc(/C=N/NC(=S)N/N=C/c2ccc(O)cc2)cc1,28%,?,?,?,12%,-2%
CCN1CCN(C2CCCCC2NS(=O)(=O)c2ccccc2)CC1 (centres undefined),0%,0%,20%,-6%,-20%,-4%
COc1ccc(CC(=O)N2CCc3cc(OC)c(OC)cc3C2COc2ccc(F)cc2)cc1 (centres undefined),nt,4%,16µM*,13µM*,nt,nt
CN1[C@@H](CCC(=O)N2CCN(c3ccccc3)CC2)CNC(=O)[C@@H]2[C@H]1CCN2Cc1ccc(CO)o1,nt,114%,nt,nt,nt,nt
Cc1cc(C(=O)N2CCCC(CO)(Cc3ccc(F)cc3F)C2)nn1C (centres undefined),nt,0%,?,?,nt,nt
O=C(CNC(=O)c1ccccc1F)N/N=C/c1cc(Br)ccc1OC(=O)/C=C/c1ccco1,-19%,-20%,5.2µM*,3.7µM*,2.5µM*,3.2µM*
Cc1nc2sccn2c(=O)c1S(=O)(=O)Nc1ccc(N2CCOCC2)c(Cl)c1,-22%,8%,29µM*,18µM*,?,-29%
CCc1ccc(-c2nnn(CC(=O)N(CC)Cc3ccc(Cl)s3)n2)cc1,nt,55%,nt,nt,nt,nt
CCOc1ccc(-n2nc3ccc(NC(=O)COc4ccccc4C)cc3n2)cc1,nt,-7%,18µM*,?,nt,nt
CCC(=O)NC(=S)Nc1ccc(NC(=O)c2cc3ccccc3o2)c(OC)c1,15%,-7%,?,?,4.5µM*,?
COc1ccc(C(=O)C(OC(=O)c2ccccc2)c2ccccc2)cc1 (centres undefined),?,-19%,?,-16%,27%,0%
COc1cc2cc(CN(Cc3cccs3)C(=S)Nc3ccccc3)c(=O)[nH]c2cc1OC,8.2µM*,-6%,21µM*,?,44%,-2%
CCCC(=O)O[C@]1(C(=O)CCl)[C@@H](C)C[C@H]2[C@@H]3CCC4=CC(=O)C=C[C@]4(C)[C@@]3(F)C(=O)C[C@@]21C,4%,-7%,?,?,10µM*,-3%
Cc1cc(N2CCN(Cc3ccccc3)CC2)n2nc(C)c(-c3ccccc3)c2n1,?,0%,18µM*,15µM*,2%,12%
SMILES,ELG1 repair inh,ALOX12 inh,DT40 TDP1 no CPT,DT40 TDP1 CPT,RORgamma inh,Gal4-VP16 FLuc
O=C1CO[C@H]2CCN(Cc3cccs3)CC[C@@H]2N1c1ccccc1,nt,-21%[176 µM],nt,nt,nt,nt
CCn1c(CSCc2ccccc2)n[nH]c1=S,-4%,7%,?,?,4µM*,?
COc1ccc(CCNc2nc(C)nc3sc4c(c23)CCCC4)cc1OC,nt,-21%,nt,nt,nt,nt
COc1ccccc1CNC(=O)C1CCCN(c2nnc(-n3c(C)ccc3C)s2)C1 (centres undefined),nt,-7%,?,16µM*,nt,nt
COCCN1C(=O)c2ccccc2C(C(=O)Nc2ccc(NC(C)=O)cc2)C12CCCC2 (centres undefined),nt,25%,nt,nt,nt,nt
Cc1ccc(S(=O)(=O)Nc2ccc(C)n(CC(=O)NCc3ccccc3)c2=O)cc1,nt,3%,nt,nt,nt,nt
Cc1ccc(NC(=O)CN2CCCN(S(=O)(=O)c3ccc(Br)s3)CC2)cc1,?,-26%,18µM*,18µM*,21%,-2%
CN(C)CCCNC(=O)C[C@H]1C[C@H](C(=O)N2CCCCC2)[C@@]2(C)c3[nH]c4cc(-c5ccco5)ccc4c3CCN2C1=O,15%,11%,?,?,nt,nt
Cc1ccc(NNC(=O)c2c(C)noc2C)cc1Cl,3%,?,-22%,-1%,11%,5%
CCC(=O)N/C(N)=N/c1nc(C)c2cc(OC)ccc2n1,?,?,12µM*,13µM*,0%,6%
CC1(c2ccccn2)Nc2ccccc2-c2nc3ccccc3n21 (centres undefined),?,-16%,16µM*,18µM*,-14%,0%
O/N=C1\CCOc2ccccc21,nt,-13%,nt,nt,nt,nt
Cn1nc(CN2CCN(c3ccncc3)CC2)c2c(Cl)cccc21,nt,-10%,nt,nt,nt,nt
O=C(COC(=O)Cn1cnc2ccccc2c1=O)Nc1ccccc1Sc1ccc(Cl)cc1,-6%,-27%,26µM*,13µM*,24%,-6%
Cc1noc(C)c1CCCNC(=O)c1ccc(NC[C@H]2C[C@H]3C=C[C@H]2C32CC2)nc1,nt,46%,nt,nt,nt,nt
CCOc1cccc(CC(=O)N2CCc3c([nH]c4ccccc34)C2c2ccc(Cl)cc2)c1OCC (centres undefined),nt,-28%,15µM*,10µM*,nt,nt
FC(F)(F)c1cccc(NC(=S)NNC(=S)Nc2cccc(C(F)(F)F)c2)c1,?,nt,nt,nt,-12%,-29%
COc1cccc(Cn2c(=O)c(-c3ccc(Cl)cc3)nc3cnc(N4CCOCC4)nc32)c1,nt,?,-18%,-29%,1%,-6%
O=C(CN1CCC2(CC1)OCCO2)Nc1cc(Cl)ccc1Cl,nt,11%,nt,nt,nt,nt
Cn1c(SCC(=O)Nc2cc(C(C)(C)C)nn2-c2ccccc2)nc2ccccc21,-18%,-7%,12µM*,?,38%,-22%
N#C/C(=C\c1ccc(OC(=O)c2ccc(Cl)cc2)cc1)C(=O)Nc1ccccc1C(F)(F)F,nt,12%,nt,nt,nt,nt
CCc1nc2c(OCCOc3ccccc3)cccn2c1N(C)C(=O)c1ccc(C)cc1,nt,-9%,?,?,nt,nt
CC(C)CCSCC(=O)NCc1cccc(CN2CCCC2)c1,nt,-22%,nt,nt,nt,nt
CNC(=O)N(O)C1N(/N=C/c2ccccc2O)C(=S)SC1(C)C (centres undefined),-3%,-3%,2.1µM*,5.2µM*,?,?
O=[N+]([O-])c1ccc2[nH]c(=S)sc2c1,nt,?,21µM*,23µM*,nt,nt

# Compound activity as filed in PubChem.
